# From PubChem BioAssay
# ALDH1A1 inh = qHTS Assay for Inhibitors of Aldehyde Dehydrogenase 1 (ALDH1A1) | Aldehyde dehydrogenase 1A1 (Homo sapiens), P00352 | Purified ALDH1A1, NADH fluorescence, propionaldehyde substrate | Potency, µM (titrated, usually from 75.3 µM), for inactives: at the highest dose activity, negative = inhibition, most hits filed as inhibitors | 7.3% of 220,000 active | AID 1030, 2008; active = well fitted inhibition curve with a large enough effect, not every such curve was filed as active; inconclusive = small, poorly fitted or top-dose-only effect, or another doubt; inactive = no such curve, though single readings can be large or run the other way;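 also: potency is read from the fitted curve at half-maximal effect; plate controls were no enzyme wells and a reference inhibitor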
# Target sequence (P00352 whole entry, looked up): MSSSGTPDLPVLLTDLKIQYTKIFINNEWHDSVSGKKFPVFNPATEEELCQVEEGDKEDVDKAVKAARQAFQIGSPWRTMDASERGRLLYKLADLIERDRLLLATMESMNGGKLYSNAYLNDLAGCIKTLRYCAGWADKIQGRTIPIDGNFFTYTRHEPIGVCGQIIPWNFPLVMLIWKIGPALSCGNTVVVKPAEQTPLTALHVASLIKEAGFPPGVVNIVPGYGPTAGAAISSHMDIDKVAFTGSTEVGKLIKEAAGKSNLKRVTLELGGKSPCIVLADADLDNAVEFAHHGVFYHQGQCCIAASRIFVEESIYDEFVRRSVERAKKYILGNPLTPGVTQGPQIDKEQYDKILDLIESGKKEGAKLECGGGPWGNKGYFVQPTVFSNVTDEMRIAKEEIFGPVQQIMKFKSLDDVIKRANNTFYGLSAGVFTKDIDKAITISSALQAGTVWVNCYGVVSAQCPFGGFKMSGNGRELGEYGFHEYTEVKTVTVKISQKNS
# CBFb-RUNX1 inh = qHTS Assay for Compounds Blocking the Interaction Between CBF-beta and RUNX1 for the Treatment of Acute Myeloid Leukemia; Runt-related transcription factor 1 (Homo sapiens) + Core-binding factor subunit beta …; AlphaScreen CBFb-His/RUNX1-biotin binding, biochemical; Potency, µM (titrated, usually from 59.8 µM), for the others: at the top dose activity, negative = inhibition, most hits filed as inhibitors; 230,000 tested, under 10 active; AID 1477, 2009; also: % of control where 0% means no effect
#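 CBF-beta (His) and RUNX1 (biotin), 30 nM each; 20 min preassociation; + compound, 15 min; + beads 50 ng each (Ni, streptavidin), 90 min; RT; AlphaScreen read.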
# HTT aggregate = qHTS Multiplex Assay to Identify Dual Action Probes in a Cell Model of Huntington: Aggregate Formation (GFP) | Potency, µM (doses to about 46.1 µM), for the others: at the top dose activity change, negative = inhibition, usual class: inhibitors | AID 1688, 2009 | PC12 HttQ103-GFP aggregates, Acumen cytometry, 40 h | 1.1% of 220,000 active; also: potency is read from the fitted curve at half-maximal effect; % is scaled to controls: 0 for no effect and ±100 for the full control effect; nearly all actives have a fitted effect of over 60% in size
#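 Compounds (qHTS titration) were added to PC12 cells expressing an ecdysone-driven HTT exon 1 Q103–GFP fusion after induction with 100 nM tebufenozide. Aggregate formation was measured as GFP objects in cell lysates.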
# HTT ATP protect = qHTS Multiplex Assay to Identify Dual Action Probes in a Cell Model of Huntington: Cytoprotection (ATP); 0.14% of 230,000 active; PC12 HTT-Q103 induced, cytoprotection, ATP luminescence, 40 h; AID 1471, 2008; Potency, µM (doses to about 56.4 µM), for inactives: cytoprotection (ATP increase), hits mostly activators; also: potency is read from the fitted curve at half-maximal effect; % of control where 0% means no effect; nearly all actives have a fitted effect of over 45% in size
#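 Cells were plated at 1500 per well in phenol red-free DMEM with 5% equine and 5% calf serum. Tebufenozide (100 nM final) and compounds were added, then ATPlite reagent, and luminescence was read.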
# PNC assembly inh = High Content Assay for Compounds that inhibit the Assembly of the Perinucleolar Compartment | PC3M PTB-GFP, PNC prevalence imaging, 16 h; hits give low values | activity change (PNC), negative = inhibition, % at 10 µM | 3.1% of 140,000 active | AID 2417, 2010;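 active = readout at or below -70, meaning at least 70% loss of cells showing the perinucleolar compartment, a nuclear body marking cancer cells; inconclusive = readout between -30 and a set limit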;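 also: plate controls were DMSO wells for no effect and camptothecin positive control wells for full effect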
#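 PC3M cells stably expressing PTB-GFP, 750–1000 cells/well, treated 16 h at 37 °C with compound (23 nl of library stock), in duplicate. After paraformaldehyde fixation and Hoechst stain, imaged at 20x; PNC prevalence scored by image analysis.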
# HPGD inh = qHTS Assay for Inhibitors of HPGD (15-Hydroxyprostaglandin Dehydrogenase); 15-hydroxyprostaglandin dehydrogenase [NAD(+)] (Homo sapiens), P15428; purified HPGD, NADH fluorescence kinetic, PGE2 substrate; Potency, µM, for the others: at the top dose activity change, negative = inhibition, most hits filed as inhibitors; 4.3% of 150,000 active; AID 894, 2007; active = well fitted inhibition curve with a large enough effect, not every such curve was filed as active; inconclusive = small, poorly fitted or top-dose-only effect, or another doubt; inactive = no such curve, though single readings can be large or run the other way; also: potency is read from the fitted curve at half-maximal effect; % is scaled to controls: 0 for no effect and ±100 for the full control effect
# Target sequence (P15428 whole entry, looked up): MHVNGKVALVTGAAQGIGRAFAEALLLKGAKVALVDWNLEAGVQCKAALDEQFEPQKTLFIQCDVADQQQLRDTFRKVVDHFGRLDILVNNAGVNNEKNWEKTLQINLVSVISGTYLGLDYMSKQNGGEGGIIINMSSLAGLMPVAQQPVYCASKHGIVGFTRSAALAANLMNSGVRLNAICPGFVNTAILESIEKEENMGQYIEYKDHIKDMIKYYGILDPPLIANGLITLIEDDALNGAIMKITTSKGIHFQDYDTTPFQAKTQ
#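 NADH formation kinetics: reaction with 30 uM PGE2 and 1 mM NAD+ (final), 20 nM enzyme, Tris-HCl pH 8 with Tween 20, after 15 min compound preincubation at room temperature. Fluorescence change, last versus first of five reads.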
# * = called active by the depositor; ? = inconclusive; · = no result shown; [ ] = remark or other dose. In the library only some 11% were active in any assay of this set; here they are far more common. Unless noted, calls follow the shape of the dose curve; as a rule, active = well fitted curve in the direction sought with a large enough effect; inconclusive = small, poorly fitted or top-dose-only effect, or another doubt; inactive = no such curve, though single readings can be large; an effect the other way counts as inactive or inconclusive.
SMILES,ALDH1A1 inh,CBFb-RUNX1 inh,HTT aggregate,HTT ATP protect,PNC assembly inh,HPGD inh
COc1ccc(CCNC(=O)c2cc3ccccn3n2)c(OC)c1OC,22.4µM*,5.5%,4.9%,-10.7%,9.3,?
CC(NS(=O)(=O)c1ccc(CCC(=O)N2CCN(C)CC2)cc1)c1ccccc1 (configuration not stated),7.6%,5.9%,-16.7%,12.7%,-81.7*,-0.8%
C=CCOC(=O)C1=C(C)Nc2nnnn2C1c1ccc(OC)cc1OC (configuration not stated),?,1.9%,5.3%[9.22 µM],1.2%,57.7,-4.9%
O=C(NC1CCCCC1)C(=S)NCc1ccccc1,-13.7%,14.3%,-5.4%,21.4%[10 µM],·,·
S=C(Nc1ccccc1Cl)NC1CC2CCCC(C1)N2C1CC1 (configuration not stated),-8.2%,-9.1%,5.0%,-26.1%,·,·
CCOc1nc(-c2ccc(Cl)cc2)nc2ccccc12,0.0%,-8.3%,-9.8%,-36.4%[0.074 µM],25.0,-4.6%
COc1cc(C2c3sc(=O)[nH]c3SC3C(=O)N(c4ccc(C)cc4)C(=O)C32)ccc1O (configuration not stated),-7.6%,-15.4%,-14.1%[9.22 µM],-6.7%[10 µM],·,·
O=C(CSc1nnc(C2COc3ccccc3O2)o1)N1CCCC1 (configuration not stated),?,?,10.5%,-15.7%,·,·
Fc1ccc(-c2n[nH]c(=S)c3ccccc23)cc1,3.98µM*,-10.0%,-8.6%,-3.5%,·,·
CCc1ccc(NS(=O)(=O)c2ccc3[nH]cc(C(=O)N4CCc5ccccc54)c(=O)c3c2)cc1,14.1µM*,-7.5%,-0.3%,-37.5%[10 µM],?,-24.1%
COc1cccc(N2C(=O)CC(Nc3ccc(N4CCOCC4)cc3)C2=O)c1 (configuration not stated),-1.2%,-28.7%,17.2%,-45.2%,-5.8,-1.6%
CCC(=O)Nc1ccc(C(=O)NNC(=O)COc2cc(C)ccc2C)cc1,-0.1%,0.3%,19.0%,2.2%[10 µM],23.0,-11.7%
COC(=O)CSC1=C(C#N)C(c2ccc(C)o2)CC(=O)N1 (configuration not stated),-3.5%,5.0%,-2.3%[9.22 µM],11.2%[10 µM],·,·
COc1c(Cl)cc(-c2noc(C)c2C(=O)NCc2ccc3c(c2)OCO3)cc1Cl,0.708µM*,7.7%[2.36 µM],2.2%,-5.8%,10.1,-6.2%
CC1CCN(C2CC(=O)N(c3ccccc3)C2=O)CC1 (configuration not stated),28.2µM*,-5.7%,2.9%[9.22 µM],0.3%[10 µM],·,·
O=C(CN1C(=O)C2CC=CCC2C1=O)NC1CCCc2ccccc21 (configuration not stated),-5.1%,-8.7%,8.7%,4.2%,-2.2,-5.7%
CCOC(=O)CSc1nc2ccccc2c(=O)n1CC1COc2ccccc2O1 (configuration not stated),?,2.7%,3.4%,-36.5%,-1.2,-14.8%
CN(C)c1ccc(N2C(=O)CC(Nc3ccc(N4CCOCC4)cc3)C2=O)cc1 (configuration not stated),?,?,12.3%,9.5%[10 µM],?,0.8%
OCn1ncn(-c2ccccc2)c1=S,?,3.0%,-0.4%,6.3%,-23.0,-14.7%
CCOc1ccc(N(CCCCO)C(=S)NC(=O)c2ccc(C)c(Br)c2)cc1,22.4µM*,-7.7%,-0.9%,-15.1%,·,·
CCCCN=c1scc(-c2ccc3c(c2)NC(=O)CO3)n1N=C1CCCC1,3.16µM*,-21.5%,?,15.2%,24.8,?
Cc1cc(NC(=O)CCc2ccc(S(=O)(=O)N3CCOCC3)cc2)n(-c2ccccc2)n1,1.6%,-1.9%,?,10.1%[10 µM],-100.0*,-7.5%
O=C(Nc1cnn(Cc2ccc(Cl)cc2Cl)c1)c1noc2c1CCCC2,14.1µM*,1.5%,?,29.6%[10 µM],28.9,-25.5%
CC1CCN(C(=O)c2ccc(-n3cnnn3)cc2)CC1,?,1.2%,-13.0%,-3.1%[1.9 µM],0.8,17.8µM*
CCCCCn1c(=O)[nH]c2cc(C(=O)N3CCN(Cc4ccc5c(c4)OCO5)CC3)ccc2c1=O,0.4%,-3.3%,8.91µM*,-14.1%,19.1,-2.0%
SMILES,ALDH1A1 inh,CBFb-RUNX1 inh,HTT aggregate,HTT ATP protect,PNC assembly inh,HPGD inh
N#CC(C#N)=Cc1cn(-c2ncc(C(F)(F)F)cc2Cl)c2ccccc12,?,14.8%,-10.3%,23.2%[10 µM],-12.7,-7.2%
COc1ccc(-c2csc(C)n2)cc1,5.7%,11.4%,4.6%,-8.2%[1.9 µM],-20.2,-4.0%
CCOC(=O)/C(=N/Nc1ccc(Cl)cc1)Sc1nnnn1-c1ccc(C)cc1,1.0%,-4.2%,2.51µM*,4.7%[10 µM],?,-11.4%
CC1=C(C(=O)Nc2ccccc2)C(c2sccc2C)n2nnnc2N1 (configuration not stated),0.355µM*,2.3%,6.7%[9.22 µM],13.8%,3.4,-13.7%
CC(C)N(Cc1ccccc1)S(=O)(=O)c1n[nH]c(C(C)(C)C)n1,19.2%[13.5 µM],·,·,4.3%[10 µM],·,-3.3%
CCCOC(=O)c1ccc(NC(=O)c2ccoc2C)cc1,?,9.6%,-8.5%,-15.1%,?,31.6µM*
O=C(COc1cccnc1[N+](=O)[O-])Nc1ccc(Cl)c(S(=O)(=O)N2CCOCC2)c1,14.1µM*,2.0%,-6.3%[9.22 µM],-6.2%[10 µM],·,·
O=P(CO)(Cc1ccccc1)Cc1ccccc1,7.5%,-5.5%,-5.4%,-2.1%,?,15.8µM*
COc1cc2nc(C3CCC3)nc(N3CCN(c4ccccc4OC)CC3)c2cc1OC,28.2µM*,-3.0%,-29.9%,·,21.6,-12.6%
Cc1ccsc1-c1n[nH]c(=S)n1CC(C)C,25.1µM*,3.1%,30.3%,·,?,-18.2%
COc1ccc(-c2nc3cnc(N4CCN(C)CC4)nc3n(Cc3cccc(OC)c3)c2=O)cc1,?,·,·,3.5%,·,·
O=Cc1cn(-c2ccc(F)cc2)c2ccccc12,2µM*,1.2%,-17.6%,-4.9%[10 µM],33.6,-10.8%
CCN(CC)C(=O)c1ccc2nc3ccccc3nc2c1,?,-2.5%,2.0%,·,27.7,0.891µM*
CN(C)c1ccc(-c2cncnc2NCCN2CCOCC2)cc1,-13.7%,·,·,-120.0%,·,·
CCCCCCCCC#CCC#CCC#CCCCC(=O)O,2.7%,0.3%,·,-11.9%,·,-16.4%
Cn1c(NCCCO)nc2c1c(=O)n(Cc1ccccc1F)c(=O)n2C,0.8%,6.8%,-12.4%,?,-12.3,-2.0%
S=c1[nH]nc(Cn2cnc3ccccc32)n1-c1ccccc1,?,-3.2%,?,-46.8%,·,·
COc1ccc(N(C(=O)c2ccccc2C)S(=O)(=O)c2cccs2)cc1,11.2µM*,2.3%,13.3%,-8.8%[0.074 µM],-96.7*,-15.0%
COc1ccccc1CC(=O)NCc1ccc2c(c1)OCO2,?,4.3%,29.7%,-22.0%[0.074 µM],-23.2,14.1µM*
